From PubChem
KDM5B inh: KDM5B demethylase inhibition | KDM5B demethylase, FDH-coupled NADH fluorescence (FDH is formaldehyde dehydrogenase) | Potency, µM (series often up to 57.7 µM), most hits filed as inhibitors | hit rate 2.6% among 220,000 | AID 1347165; active = well fitted inhibition curve with a large enough effect; inconclusive = small, poorly fitted or top-dose-only effect; inactive = no such curve, though single readings can be large or run the other way; note: potency is the fitted concentration of half-maximal effect; 0% is about no effect; nearly all actives have a fitted effect of over 70% in size
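Here, H3K4me3 peptide (12.5 µM in substrate mix) is demethylated by KDM5BΔAP, 200 nM final, after 10 min compound exposure. Formaldehyde product is coupled through FDH (0.25 U/mL in mix) to NADH fluorescence; 30-min ΔRFU feeds dose-response curves.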
IP6K1 inh: blocks human inositol hexakisphosphate kinase 1 | IP6K1 kinase, ADP-Glo luminescence, 2 h; stronger effect = lower value | activity change, % (series mostly up to about 58 µM) | hit rate 0.81% among 140,000; in the data active = activity change below about -25%; note: % is set by controls: 0 for no effect and ±100 for the full control effect
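ADP-Glo luminescence measures ADP made by human IP6K1 during a 2 h RT reaction with ATP/IP6 (mix at 1.3 mM/130 uM); top library doses 57.5 and 19.1 uM final.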
Starred values were filed as active, the others as inactive. Sampled rows, rich in hits. Any-hit rate of the full collection: about 2.8%.

Results for O=C(NCc1cccs1)c1ccc2oc(-c3ccncc3)nc2c1 ?
IP6K1 inh: 12

What do the screens show for `O=C(Nc1ccc(-c2nnc3n2CCCC3)cc1)c1cc(-c2ccccc2)n[nH]1`?
KDM5B inh: 32µM*; IP6K1 inh: -4

How did COc1ccc(Nc2ccnc(N3CCCC(C(=O)NCc4cccc(F)c4)C3)n2)cc1 (stereo unspecified) do in these assays?
IP6K1 inh: -9

Results for O=C(Cc1ccccc1Cl)NCc1nnc2c(-c3nc(C4CC4)no3)cccn12 ?
KDM5B inh: inconclusive; IP6K1 inh: 4

Results for COc1ccc(Cl)cc1-c1ccc2c(c1)C(=O)N1CCN(C(=O)C3CCCCC3)C[C@@H]1C(=O)N2 ?
KDM5B inh: 10µM*; IP6K1 inh: -6

Results for CCc1nc(-c2c3n(c(=O)n(Cc4cc(=O)n5ccccc5n4)c2=O)CCCC3)no1 ?
KDM5B inh: 22µM*; IP6K1 inh: 5

What do the screens show for `COc1ccc(CCNC(=O)C2CCN(c3ccnc4ccnn34)CC2)cc1`?
IP6K1 inh: 11

How did COc1ccc(-c2ccc3c(n2)CN(Cc2ccccc2)C(=O)CO3)cc1F do in these assays?
KDM5B inh: 20µM*; IP6K1 inh: -7

Results for CN(Cc1nccs1)c1ccc(-c2nc(-c3ccccc3F)no2)cn1 ?
KDM5B inh: 22µM*; IP6K1 inh: -2

Results for CCNc1ncc(C(=O)N[C@H](C2CCNCC2)C2CC(O)C2)cn1 (stereo partly specified) ?
KDM5B inh: 28µM*; IP6K1 inh: 7

What do the screens show for `O=C1NCc2ccccc2CC12CCCN(Cc1ccnc3ccccc13)C2` (stereo unspecified)?
KDM5B inh: inconclusive; IP6K1 inh: -2

How did Cn1ccc2c(C(=O)NCCC(N)=O)nc(-c3ccccc3C(F)(F)F)cc21 do in these assays?
KDM5B inh: inactive; IP6K1 inh: -12

What do the screens show for `CC(=O)Nc1ccc(S(=O)(=O)N2CCC(NC(=O)CCC(C)C)CC2)cc1`?
KDM5B inh: inactive

Results for CNC(=O)c1cc(C2CC2)nc2c1c(C1CCN([S+](C)(=O)[O-])C1)nn2C (stereo unspecified) ?
IP6K1 inh: 2

How did O=C(NCc1ccc(F)cc1)C1CCN(c2ccnc3ccnn23)CC1 do in these assays?
IP6K1 inh: -1

What do the screens show for `CC#CCn1cc2c3c(cccc31)[C@H](CC(C)C)N[C@H](C(=O)NCCN1CCOCC1)C2`?
KDM5B inh: inconclusive; IP6K1 inh: -2

Results for CC(C)C(=O)Nc1ccc(C2(C(=O)N3CCCCC3)CCCCC2)cc1 ?
KDM5B inh: inactive; IP6K1 inh: -3

Results for COc1cccc(C(=O)N2CCN(C(=O)c3cccc(-c4cccc(OC)c4)c3)CC2)c1 ?
IP6K1 inh: -2

How did N#CC(C(=O)Nc1ccccc1)C(=O)c1ccccc1Cl (stereo unspecified) do in these assays?
KDM5B inh: inactive

What do the screens show for `CC(C)CNC(=O)N1CC(Oc2ccccc2-c2nc(-c3ccccc3)no2)C1`?
KDM5B inh: inconclusive; IP6K1 inh: -8

How did N[C@H]1CN(c2cncc(C(=O)N3CCCCC3)n2)C[C@@H]1C1CC1 do in these assays?
KDM5B inh: 28µM*; IP6K1 inh: 39

What do the screens show for `CC(=O)N1Cc2ccccc2CC2(CCCN(CC3CCCC3)C2)C1` (stereo unspecified)?
KDM5B inh: inactive; IP6K1 inh: 0

How did CC(=O)N1CCN(c2ccnc(-c3nnc(C)n3-c3ccccc3)c2)CC1 do in these assays?
KDM5B inh: 35µM*; IP6K1 inh: 6

How did NC(=O)C1CCCN(CCNc2cc(-c3ccccc3)nc3ccnn23)C1 (stereo unspecified) do in these assays?
KDM5B inh: 32µM*; IP6K1 inh: 14

What do the screens show for `CCOc1ccccc1C(=O)NCc1nnc2cc(-c3nc(CC)no3)ccn12`?
KDM5B inh: 28µM*; IP6K1 inh: 28

Results for COc1ccc(-c2nnc3ccc(NCCc4ccccn4)nn23)nc1 ?
KDM5B inh: 40µM*; IP6K1 inh: -10

What do the screens show for `Fc1ccc2cnc(N3CCC(N[C@H]4C[C@@H]5OCC[C@H]45)CC3)nc2c1`?
KDM5B inh: 25µM*; IP6K1 inh: 44

How did Cc1ccc(C(=O)CCN2CCC(c3ccccc3)C2)cc1 (stereo unspecified) do in these assays?
KDM5B inh: inactive

How did COCCCNc1ccc2nnc(-c3ccccn3)n2n1 do in these assays?
KDM5B inh: inconclusive; IP6K1 inh: -9

How did COC(=O)c1c(NC(=O)c2ccccc2)c2cc(NC3CCOCC3)cnc2n1CC1CCCO1 (stereo unspecified) do in these assays?
KDM5B inh: inactive; IP6K1 inh: 2
